Bioassay records deposited in PubChem by National Center for Advancing Translational Sciences (NCATS).
A selection: hits, their analogues and other compounds. The true share with any hit is near 8%.
Lassa entry inh = Lassa virus entry inhibition; Potency, µM (series often up to 37.9 µM), most hits filed as inhibitors; Lassa virus pseudotype entry inhibition, cell reporter; AID 540256; hit rate 1.2% among 300,000; calls by dose curve; tested in HEK293 cells; note: nearly all actives have a fitted effect of over 50% in size
HCV inhibitor = inhibitors of hepatitis C virus infection; Potency, µM (doses to about 41.8 µM), hits mostly inhibitors; hit rate 3.4% among 340,000; AID 651820; Huh7.5.1 HCVcc-Cre infection, luciferase reporter, 44 h; active = well fitted inhibition curve with a large enough effect; inconclusive = small, poorly fitted or top-dose-only effect, or another doubt; inactive = no such curve, though single readings can be large or run the other way
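Reporter virus HCVcc-Cre (~0.5 moi) infects cells exposed to compound; seeding density 1,000 cells/well with 4 h settling beforehand. Luminescence, 15 sec read, taken 44 h post-infection following a 15 min RT substrate incubation.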
MARV entry inh = blocks Marburg virus binding to or entry into cells; Marburg virus pseudotyped entry inhibition, cell reporter; Potency, µM (highest dose often 37.8 µM), actives largely listed as inhibitors; hit rate 1.8% among 300,000; AID 540276; calls by dose curve; tested in HEK293 cells
FMDV inh = foot and mouth disease virus antiviral activity; FMDV antiviral cell-based qHTS; Potency, µM (highest dose often 57.9 µM), most hits filed as inhibitors; hit rate 1.2% among 410,000; AID 1159524; calls by dose curve; tested in HEK293T cells; note: read-out not given here; nearly all actives have a fitted effect of over 45% in size
SARS PLP yeast = SARS-CoV PLP inhibition in yeast; Potency, µM (series often up to 32.9 µM), usual class: activators; S. cerevisiae expressing SARS-CoV PLpro, growth rescue; hit rate 0.19% among 330,000; calls by dose curve; note: nearly all actives have a fitted effect of over 55% in size
HCMV inh = inhibitors of human cytomegalovirus | HFF cells, HCMV-luciferase reporter, 72 h; hits give low values | hit rate 4.5% among 410,000 | activity change, negative = inhibition, % at 57.5 µM; in the data active = activity change below about -60%; inconclusive = no clear call, values can overlap the other calls; inactive = above about -39%
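Human foreskin fibroblasts infected with luciferase-reporter HCMV at MOI 1 PFU/cell, compounds at two doses. Luciferase measured 72 h post infection; normalized to buffer-only basal and Salinomycin (10uM) controls.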
Each line names hits and unclear results; the compound was inactive in the other large screens.

CC(C)Oc1ccc(C(=O)/C(=C\c2cccs2)c2nc3ccccc3o2)cc1	Lassa entry inh inconclusive, HCV inhibitor inconclusive, MARV entry inh inconclusive, HCMV inh -73
O=C(COC(=O)c1ccc2[nH]c3c(c2c1)CCCC3)Nc1ccc(Cl)cc1Cl	HCV inhibitor inconclusive, MARV entry inh 8.9µM
Cc1ccccc1Oc1nc2c(C)cccn2c(=O)c1/C=C(\C#N)C(=O)NC1CCS(=O)(=O)C1 (stereo not drawn)	Lassa entry inh 13µM, MARV entry inh inconclusive, FMDV inh 20µM
c1ccc2c(NCCCN3CCOCC3)c3ccccc3nc2c1	HCMV inh -102 (no result: Lassa entry inh, HCV inhibitor, MARV entry inh, FMDV inh)
Cc1ccc(/C=N/NC(=O)Cc2c(F)cccc2Cl)s1	none (no result: Lassa entry inh, MARV entry inh)
CCOC(=O)/C(C#N)=C1\Nc2ccccc2N=C1N(CC(C)C)CC(C)C	MARV entry inh inconclusive (no result: FMDV inh)
CCC(CC)C(=O)N(C)c1c(C)nc2c(OCc3ccccc3C(=O)OC)cccn12	none (no result: Lassa entry inh, HCV inhibitor, MARV entry inh, SARS PLP yeast)
Cc1ccnc(NC(c2ccccc2F)c2ccc3cccnc3c2O)c1 (stereo not drawn)	Lassa entry inh inconclusive, MARV entry inh inconclusive, HCMV inh -76.8 (no result: HCV inhibitor, SARS PLP yeast)
COC(=O)c1cc(NC(=O)CC2CCCC2)cc(C(=O)OC)c1	MARV entry inh inconclusive, HCMV inh -64
Nc1nonc1-n1nnc(C(=O)N/N=C/c2ccncc2)c1-c1cccs1	SARS PLP yeast inconclusive, HCMV inh active
CN(C(=O)c1ccc2c(c1)N(Cc1ccccc1F)C(=O)c1ccccc1S2(=O)=O)C1CCCCC1	MARV entry inh inconclusive, HCMV inh inconclusive (no result: HCV inhibitor, SARS PLP yeast)
Oc1ccc(Nc2nccc3[nH]c(-c4ccccc4)cc23)cc1	none (no result: Lassa entry inh, HCV inhibitor, MARV entry inh, FMDV inh, SARS PLP yeast)
CC(C)(c1ccccc1)c1ccc(OCC(O)CN2CCCC2)cc1 (stereo not drawn)	Lassa entry inh inconclusive, HCV inhibitor inconclusive, MARV entry inh 2.82µM
NCCCCCc1cnc[nH]1	none (no result: Lassa entry inh, HCV inhibitor, MARV entry inh, SARS PLP yeast, HCMV inh)
O=C1NC(=S)N/C1=C/c1cc2c(cc1[N+](=O)[O-])OCO2	HCMV inh -80 (no result: Lassa entry inh, MARV entry inh)
O=c1cc(-c2ccccc2Cl)oc2c([N+](=O)[O-])c(O)cc(O)c12	HCMV inh -72
CCCC(=O)Nc1ccc(Sc2ccc([N+](=O)[O-])cc2)cc1	Lassa entry inh 10µM, HCV inhibitor inconclusive, MARV entry inh 20µM, FMDV inh inconclusive, HCMV inh -75.1
O=C(O)Cn1nnc(COc2ccccc2)n1	none
OC(CN1CCNCC1)Cn1c2ccccc2c2ccccc21 (stereo not drawn)	HCMV inh inconclusive (no result: Lassa entry inh, MARV entry inh)
CN1/C(=C\C(=O)COC(=O)c2ccc(O)c(O)c2)C(C)(C)c2ccccc21	Lassa entry inh inconclusive, HCV inhibitor inconclusive, MARV entry inh inconclusive, HCMV inh -78.6
CCCCCCN1CCN(C2CN(C3CCCCC3)S(=O)(=O)C2)CC1 (stereo not drawn)	none (no result: HCV inhibitor, MARV entry inh, SARS PLP yeast)
O=S1(=O)c2ccc(Br)cc2N2CCC[C@H]2CN1Cc1ccccc1	HCV inhibitor inconclusive (no result: Lassa entry inh, MARV entry inh)
Fc1ccc(COc2ccc(Br)cc2CNCc2ccncc2)cc1	HCV inhibitor 10µM, MARV entry inh inconclusive, FMDV inh inconclusive, HCMV inh inconclusive
CCC(=O)N1CCCc2cc(S(=O)(=O)N3CCN(c4ccccc4F)CC3)ccc21	HCV inhibitor 13µM, FMDV inh inconclusive, HCMV inh inconclusive (no result: Lassa entry inh, MARV entry inh)
CN(C)c1cc[n+](CC[n+]2ccc(N(C)C)cc2)cc1	none (no result: Lassa entry inh, MARV entry inh)
CN(CCC#N)C(=O)COC(=O)c1ccc2[nH]c3c(c2c1)CCCC3	Lassa entry inh inconclusive, HCV inhibitor inconclusive, MARV entry inh inconclusive, HCMV inh -73
CN(C)CC[C@@H](c1ccccc1)c1ccccn1	none (no result: Lassa entry inh, HCV inhibitor, FMDV inh, SARS PLP yeast, HCMV inh)
Cc1nc2ccccc2c2oc(C(=O)Nc3ccc4c(c3)OCCO4)cc12	HCV inhibitor 13µM (no result: Lassa entry inh, MARV entry inh)
CCCCc1c(-c2ccc(F)cc2)ncn1CCc1ccccc1OC	FMDV inh 25µM, HCMV inh -62 (no result: Lassa entry inh, HCV inhibitor, MARV entry inh, SARS PLP yeast)
